Sampled rows, rich in hits. Any-hit rate of the full collection: about 2.1%.
IEC-6 tox = kills IEC-6 intestinal cells in KLF5 counter-screen; AID 1825; inhibition, % at 5 µM; actives 0.78% (n = 290,000); IEC-6 cytotoxicity, luminescence viability; in the data active = inhibition above about 22%;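 also: 0% = plate median of test compound wells and 100% = cytotoxic reference compound wells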
APP transl inh = APP translation inhibition. actives 0.82% (n = 190,000). SH-SY5Y APP 5'UTR-luciferase reporter, luminescence. inhibition, % at 2 µM;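 active = inhibition above a set limit, derived from the sample mean plus 3 SD, cut at about 45% in these data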
BaF3 parental = counter-screen for JAK2V617F inhibitors: parental Ba/F3 viability inhibitors | CellTiter-Glo ATP luminescence | inhibition, % at 5.6 µM | actives 1.1% (n = 220,000) | AID 1486;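 active = inhibition above a per-campaign cutoff, the mean inhibition of all tested compounds plus 3 SD, cut at about 27% in these data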;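 also: 0% = DMSO wells and 100% = JAK Inhibitor I control wells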
KLF5 inh = suppresses KLF5 promoter-driven expression; DLD-1 KLF5 promoter-luciferase reporter, luminescence; inhibition, % at 5 µM; actives 0.23% (n = 290,000);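 active = inhibition above a per-plate limit of that plate's mean compound inhibition plus 3 SD, cut at about 60% in these data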;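 also: 0% = DMSO wells and 100% = LY294002 at 200 µM; higher means less KLF5 promoter-driven luciferase light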
aSyn UTR inh = 5' untranslated region of α-synuclein, MLPCN primary screen; inhibition, % (tested at 7.5 µM); alpha-synuclein 5'UTR reporter, inhibitor activity; actives 0.82% (n = 300,000); in the data active = inhibition above about 60%;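 also: H4 neuroglioblastoma cells stably carrying SNCA 5'UTR luciferase fusion; 0% = DMSO wells and 100% = positive control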
Ba/F3 V617F tox = loss of viability in JAK2V617F-driven Ba/F3 cells | inhibition, % at 5.6 µM | actives 1.1% (n = 220,000) | Ba/F3 EpoR-JAK2V617F viability, ATP luminescence;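 active = inhibition above the campaign mean plus 3 SD over all tested compounds, cut at about 24% in these data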;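 also: cytokine-independent growth of Ba/F3 cells driven by EpoR plus mutant JAK2; 0% = DMSO-treated cells and 100% = JAK inhibitor I control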
Active calls of the source: *; x = no result shown.

SMILES | IEC-6 tox | APP transl inh | BaF3 parental | KLF5 inh | aSyn UTR inh | Ba/F3 V617F tox
Cc1ccccc1C(=O)Nc1cccc(N)c1 | 4 | 56* | 4 | -32 | -28 | 0
Cn1c(=O)c2c(nc(NCCc3ccccc3)n2Cc2ccc(F)cc2)n(C)c1=O | 10 | 10 | 4 | -12 | 28 | -2
CN(C)/C=C/C(=O)c1ccc(F)cc1F | 1 | x | -1 | -15 | -1 | -6
Cc1cc(=O)[nH]c(SCC(=O)/C=C2\N(C)c3ccccc3C2(C)C)n1 | 5 | 6 | 62* | -8 | 2 | 67*
COc1ccc(-c2cnnc(N/N=C/c3ccc(O)cc3)n2)cc1 | 8 | -10 | -3 | -17 | -77 | -2
COc1ccc(N2C(=O)C(Cl)=C(Oc3cccc(OC)c3)C2=O)cc1 | -4 | 49* | 7 | -25 | -18 | 0
COc1ccc(-n2cc(-c3ccccc3)nc2SC)cc1 | -5 | -76 | 7 | -47 | -121 | 0
CN1CCN(C(=O)/C(=C\c2cccnc2)NC(=O)c2cccc(Br)c2)CC1 | 1 | x | x | -4 | -14 | x
CC(=O)Oc1ccc2oc(-c3ccccc3)c(C(N)=O)c2c1 | 4 | x | -4 | -29 | -11 | -2
NS(=O)(=O)c1cccc(NC(=O)c2cccc(Oc3ccccc3)c2)c1 | 6 | x | x | -11 | 7 | x
COCCCNC(=O)c1ccc2c(=O)n(Cc3ccc(Cl)cc3)c(=S)[nH]c2c1 | 2 | x | x | -27 | 11 | x
CC(C)c1ccc(OCc2cccc(C(=O)N/N=C/c3cccnc3)c2)cc1 | -4 | -103 | 4 | -151 | 30 | -4
CCOC(=O)c1c(NC(=O)CC)sc(C(=O)NC2CCCC2)c1C | 8 | x | x | -50 | -14 | x
Cc1ccc(C(=O)/C=C/Nc2ccccn2)cc1 | -2 | -115 | 3 | 15 | 75* | -1
Cc1ccc(-n2[nH]c(=O)c3cccnc32)cc1 | -7 | -5 | 1 | -25 | -10 | -2
Cc1sc2ncnc(NCC3COc4ccccc4O3)c2c1C (stereo unspecified) | 9 | 8 | 73* | -6 | 2 | 53*
COc1ccc(CCNC(=S)N2CCN(S(=O)(=O)c3ccccc3)CC2)cc1 | x | x | x | x | 2 | x
O=C(NC1CCCCC1)c1sc(=S)n2c1[nH]c(=O)c1ccccc12 | -3 | -7 | 1 | -22 | 0 | -2
FC(F)(F)c1ccc(-c2noc(CN3CCCN(C4CCCCC4)CC3)n2)cc1 | -4 | -6 | 12 | -40 | 0 | 5
COc1ccc(S(=O)(=O)NNC(=O)Cc2csc(C)n2)cc1[N+](=O)[O-] | x | x | x | x | -7 | x
CC(OC(=O)c1ccccc1Nc1ccc(SC(F)F)cc1)C(N)=O (stereo unspecified) | 28* | 8 | 12 | 7 | 43 | 5
O=C(Nc1ccc(C(=O)O)cc1)/C(=C\c1cccc([N+](=O)[O-])c1)NC(=O)c1ccc(Br)o1 | 2 | -9 | 7 | -5 | 10 | 2
CCOC(=O)[C@@H]1[C@H]2COc3ccc(Br)cc3[C@@H]2N2C(=O)N(c3ccc(C(F)(F)F)cc3)C(=O)[C@]12C | -1 | x | x | 0 | 11 | x
COc1cc(/C=N/NC(N)=S)ccc1OCc1ccc(C)cc1 | 5 | -19 | 48* | -55 | -179 | 60*
CCc1nn2c(=O)c(S(=O)(=O)Nc3ccc(C(C)C)cc3)c(C)nc2s1 | 11 | x | x | -7 | x | x
SMILES | IEC-6 tox | APP transl inh | BaF3 parental | KLF5 inh | aSyn UTR inh | Ba/F3 V617F tox
O=C(O)c1ccccc1N/N=C\c1ccnc2ccccc12 | 2 | -12 | 6 | -116 | 76* | 3
O=C1NCCN/C1=C\C(=O)c1ccc(Br)cc1 | -1 | x | -3 | -98 | -120 | -1
Cc1ccccc1C(=O)NC(CC(C)C)C(=O)Nc1cccc(S(=O)(=O)N(C)C)c1 (stereo unspecified) | 1 | -2 | 42* | -45 | -7 | 11
COC(=O)COc1cccc2c(=O)n(CC(=O)N3CCCCC3)ccc12 | -5 | x | -1 | -23 | 10 | -2
C/C(=N\Nc1cc(C)nc(-c2ccccc2O)n1)c1ccccc1 | 3 | 18 | 2 | -54 | -65 | -4
COc1ccc(-c2cc(C3CCN(c4cc(Cl)nc(N)n4)CC3)[nH]n2)cc1 | 5 | -4 | 2 | -17 | 39 | -5
COc1cc(CNCCc2ccc(S(N)(=O)=O)cc2)ccc1OCc1ccc(Cl)cc1 | -2 | 11 | 12 | -8 | -64 | 1
O=C(O)CCC(=O)N1CCN(S(=O)(=O)c2ccc3ccccc3c2)CC1 | -3 | x | x | -2 | 2 | x
CC(=O)Nc1ccc(Nc2nc(C)c([N+](=O)[O-])c(N(C)c3ccccc3)n2)cc1 | 6 | x | 0 | -15 | 86* | -5
COc1cccc(C(=O)Nc2ccc3[nH]c(=O)[nH]c3c2)c1OC | 4 | x | x | -14 | 68* | x
COc1ccc(CCN2CCC(Nc3nc4ccccc4n3Cc3ccc(F)cc3)CC2)cc1 | 4 | 3 | 41* | -29 | 103* | 75*
Cc1ccc(-c2cc(-c3ccccc3)no2)c(O)c1 | -8 | -276 | 2 | -155 | -16 | -2
CCCc1nnc(SCC(=O)Nc2ccc(NC(C)=O)cc2)n1-n1cccc1 | x | x | x | x | 5 | x
O=[N+]([O-])c1ccc(C[n+]2ccc(Cc3ccccc3)cc2)cc1 | -1 | -43 | 37* | -18 | 13 | 13
COc1ccccc1NC(=O)Nc1nc(CC(=O)Nc2ccc(N(C)C)cc2)cs1 | x | x | x | x | -32 | x
COc1cccc(C2CC(=O)Nc3cc4c(cc32)OCCO4)c1OC(C)C (stereo unspecified) | 6 | -8 | 1 | 6 | x | -1
CCSc1nnc2ccc(-c3ccc(OC)c(OC)c3)nn12 | 10 | x | x | -36 | 62* | x
CCC(Oc1ccccc1)C(=O)Nc1ccccn1 (stereo unspecified) | -2 | -35 | 89* | 2 | -46 | -2
CC(C)CC(=O)Nc1ccc(C(=O)NNC(=S)NC(=O)C2CCCCC2)cc1 | 1 | 7 | 2 | -14 | 67* | 2
COC(=O)CSC1=C(C#N)C(c2ccc(F)cc2)CC(=O)N1 (stereo unspecified) | 5 | -28 | 43* | 3 | -1 | 2
CCOC(=O)c1ccc2c(c1)n(CC)c(/C=C/Nc1ccccc1)[n+]2CC | 0 | -1 | 50* | -14 | -5 | 36*
Cc1oc2c(c1C(=O)c1ccccc1)C(=O)C(=O)c1ccccc1-2 | 2 | -92 | -3 | -103 | 127* | 5
Cc1ccc(C)c(NC(=S)NCc2ccc3[nH]c4c(c3c2)CCCC4)c1 | 0 | 47* | 8 | -2 | 14 | 1
CCCNC(=O)c1ccc2c(=O)c(O)c(-c3ccsc3)[nH]c2c1 | x | x | x | x | 87* | x
COC(=O)c1ccc2c(c1)C(C)(C)C(/C=C/c1ccc(O)cc1)=[N+]2C | 4 | -10 | 29* | -12 | 119* | 7
NC(=O)/C(=C/c1ccco1)C(N)=S | -8 | x | 1 | -13 | 5 | -2
COc1ccc(N/N=C(/N=Nc2nc(C)cc(=O)[nH]2)c2ccccc2)cc1 | 2 | -38 | 4 | -71 | 85* | 14
C=CCN(C(=O)Nc1ccc(Cl)cc1)C1CC(=O)N(c2ccc(OC)cc2)C1=O (stereo unspecified) | 1 | 47* | 2 | -18 | 10 | -6
Cn1cnc([N+](=O)[O-])c1S(=O)(=O)c1cccc(Cl)c1 | 68* | 9 | 102* | -4 | -3 | 86*
